The results in this text go back to ChEMBL document CHEMBL3988442, “University of Dundee, Small-Polar-MMV Screening Library” (2021).

For some of these results: Potency and affinity values are given separately.

Common to all, as to set-up: scale not given: direction of the effect not stated beside the values
The target of experiment [1] is Protein translocase subunit SecA (Escherichia coli (strain K12)) (UniProt P10408). In words: Assay to Identify E. coli SecA ATPase Inhibitors. It counts as functional. Particulars: 30 µM.
Protein translocase subunit SecA (Escherichia coli (strain K12)), sequence (P10408 whole entry): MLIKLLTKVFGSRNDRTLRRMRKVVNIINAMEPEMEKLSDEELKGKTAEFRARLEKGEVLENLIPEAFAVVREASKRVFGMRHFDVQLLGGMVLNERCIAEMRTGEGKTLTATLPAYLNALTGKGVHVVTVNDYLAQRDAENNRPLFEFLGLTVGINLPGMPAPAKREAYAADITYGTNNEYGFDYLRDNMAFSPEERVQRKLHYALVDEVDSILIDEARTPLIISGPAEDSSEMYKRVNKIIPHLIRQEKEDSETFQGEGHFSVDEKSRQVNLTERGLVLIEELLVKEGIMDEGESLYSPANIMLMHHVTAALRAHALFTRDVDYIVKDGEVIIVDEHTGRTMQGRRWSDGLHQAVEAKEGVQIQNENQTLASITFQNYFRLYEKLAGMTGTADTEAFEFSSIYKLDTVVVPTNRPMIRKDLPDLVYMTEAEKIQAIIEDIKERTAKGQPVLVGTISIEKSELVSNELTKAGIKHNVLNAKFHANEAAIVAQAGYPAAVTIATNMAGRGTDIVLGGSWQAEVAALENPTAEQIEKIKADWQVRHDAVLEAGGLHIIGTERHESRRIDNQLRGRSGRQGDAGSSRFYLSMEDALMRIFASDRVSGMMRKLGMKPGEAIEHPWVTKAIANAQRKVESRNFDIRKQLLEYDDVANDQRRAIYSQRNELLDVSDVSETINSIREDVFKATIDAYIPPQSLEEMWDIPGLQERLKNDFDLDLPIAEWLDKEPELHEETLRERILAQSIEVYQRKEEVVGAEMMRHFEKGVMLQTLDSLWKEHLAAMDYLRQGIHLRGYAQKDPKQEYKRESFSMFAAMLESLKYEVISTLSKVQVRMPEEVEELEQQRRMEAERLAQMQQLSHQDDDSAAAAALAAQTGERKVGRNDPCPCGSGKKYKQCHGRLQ
The target of experiment [2] is T1, Ubiquitin-activating enzyme e1, putative (Leishmania donovani (strain BPK282A1)) (UniProt E9BSI1).
T1 sequence (whole entry): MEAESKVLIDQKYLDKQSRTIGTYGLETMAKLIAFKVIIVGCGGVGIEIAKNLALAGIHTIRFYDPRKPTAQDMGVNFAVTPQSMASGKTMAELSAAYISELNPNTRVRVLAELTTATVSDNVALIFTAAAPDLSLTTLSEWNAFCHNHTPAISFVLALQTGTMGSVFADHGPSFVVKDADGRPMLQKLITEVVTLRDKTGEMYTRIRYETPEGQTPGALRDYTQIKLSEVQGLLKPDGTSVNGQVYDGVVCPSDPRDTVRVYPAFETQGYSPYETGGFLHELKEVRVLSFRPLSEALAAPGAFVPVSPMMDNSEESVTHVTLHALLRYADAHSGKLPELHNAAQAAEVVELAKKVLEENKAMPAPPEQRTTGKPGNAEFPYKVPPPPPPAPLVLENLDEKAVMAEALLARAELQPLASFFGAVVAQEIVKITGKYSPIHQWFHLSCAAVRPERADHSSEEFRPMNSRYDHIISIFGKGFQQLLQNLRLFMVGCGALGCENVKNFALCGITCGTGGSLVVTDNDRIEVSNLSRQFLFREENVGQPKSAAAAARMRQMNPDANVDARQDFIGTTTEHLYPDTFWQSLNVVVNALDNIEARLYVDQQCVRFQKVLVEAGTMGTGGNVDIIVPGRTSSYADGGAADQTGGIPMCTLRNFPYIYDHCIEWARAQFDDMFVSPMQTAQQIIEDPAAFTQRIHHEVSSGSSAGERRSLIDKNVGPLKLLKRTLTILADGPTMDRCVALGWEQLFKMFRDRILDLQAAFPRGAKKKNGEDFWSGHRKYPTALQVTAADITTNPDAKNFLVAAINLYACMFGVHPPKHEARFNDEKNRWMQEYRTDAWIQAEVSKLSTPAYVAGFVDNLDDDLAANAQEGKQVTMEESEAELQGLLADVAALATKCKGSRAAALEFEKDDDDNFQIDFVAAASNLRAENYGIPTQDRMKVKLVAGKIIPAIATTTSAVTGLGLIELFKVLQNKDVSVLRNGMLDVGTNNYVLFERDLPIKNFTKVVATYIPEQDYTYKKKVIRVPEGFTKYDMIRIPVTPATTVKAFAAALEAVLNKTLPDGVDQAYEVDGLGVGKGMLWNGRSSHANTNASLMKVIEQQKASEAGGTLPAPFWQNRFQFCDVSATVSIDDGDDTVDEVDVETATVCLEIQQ
In words: Leishmania donovani Ubiquitin Activating Enzyme (LdE1). It counts as functional. The note with it: 30 µM.

Experiment [3] concerns the target AMP-activated protein kinase, AMPK (Homo sapiens) (UniProt P54646+O43741+P54619+Q9UGJ0+Q9Y478+Q13131+Q9UGI9). In words: AMP-dependent Kinase enzyme assay. An in vitro enzyme assay that detects ADP turnover that is directly proportional to AMPK activity. This uses naive AMPK that is activated during the assay with MK-8722. The note with it: 30 µM. The class given is functional.

Experiment [4] has as its target Sialic acid-binding Ig-like lectin 9 (Homo sapiens) (UniProt Q9Y336). In words: Hs-Siglec9 ALPHAscreen SOP 20170721. The note with it: 10 µM. Background: Alpha assays give light when donor and acceptor beads are brought close together.
In a further experiment the test system is Trypanosoma cruzi. In words: Trypanosoma cruzi phosphomannomutase and mannose-1-phosphate guanylyltransferase assay. The class given is functional. The note with it: 10 µM.
Experiment [5] addresses T2, Arginase-2, mitochondrial (Homo sapiens) (UniProt P78540).
T2 sequence (whole entry): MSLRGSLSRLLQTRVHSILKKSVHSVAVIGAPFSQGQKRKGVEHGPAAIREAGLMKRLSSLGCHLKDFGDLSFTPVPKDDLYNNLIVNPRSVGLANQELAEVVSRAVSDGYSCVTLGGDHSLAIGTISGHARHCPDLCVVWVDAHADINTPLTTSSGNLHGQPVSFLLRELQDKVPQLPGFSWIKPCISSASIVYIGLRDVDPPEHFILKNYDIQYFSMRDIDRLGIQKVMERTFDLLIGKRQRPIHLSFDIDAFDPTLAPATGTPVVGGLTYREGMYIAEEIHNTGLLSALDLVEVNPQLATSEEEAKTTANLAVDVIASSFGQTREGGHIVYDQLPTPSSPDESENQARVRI
In words: in vitro enzyme assay to detect the production of urea directly proportional to the activity of Arginase II. Note: in the data most compounds retested in dose-response had high values. It counts as functional. The note with it: 33.3 µM.

The target of experiment [6] is T3, Proteasome subunit beta (Trypanosoma cruzi) (UniProt O96673).
T3 sequence (whole entry): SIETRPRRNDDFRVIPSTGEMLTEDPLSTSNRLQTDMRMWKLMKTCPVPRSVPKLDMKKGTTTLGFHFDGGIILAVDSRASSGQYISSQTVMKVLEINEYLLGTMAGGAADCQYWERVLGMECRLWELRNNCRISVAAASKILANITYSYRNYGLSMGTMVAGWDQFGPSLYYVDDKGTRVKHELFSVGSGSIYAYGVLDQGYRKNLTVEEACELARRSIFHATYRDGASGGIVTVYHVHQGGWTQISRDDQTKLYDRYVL
In words: Trypanosoma cruzi proteasome chymotrypsin-like activity (TcProtChymo) assay. Note: in the data most compounds retested in dose-response had high values. The class given is functional. Particulars: 9.37 µM.

The species entered for a further experiment is Homo sapiens. In words: To identify inhibition of the IFN signalling (Jak-Stat) pathway via expression of an eGFP reporter gene under the control of an IFN-stimulated response element (ISRE) containing MxA promoter. It counts as functional. Particulars: 30 µM. (In general: Reporter assays use an easily measured gene product as a stand-in for the process of interest.)

In experiment [7] the target is T4, Tyrosyl-tRNA synthetase, putative (Trypanosoma cruzi (strain CL Brener)) (UniProt Q4DSP6).
T4 sequence (whole entry): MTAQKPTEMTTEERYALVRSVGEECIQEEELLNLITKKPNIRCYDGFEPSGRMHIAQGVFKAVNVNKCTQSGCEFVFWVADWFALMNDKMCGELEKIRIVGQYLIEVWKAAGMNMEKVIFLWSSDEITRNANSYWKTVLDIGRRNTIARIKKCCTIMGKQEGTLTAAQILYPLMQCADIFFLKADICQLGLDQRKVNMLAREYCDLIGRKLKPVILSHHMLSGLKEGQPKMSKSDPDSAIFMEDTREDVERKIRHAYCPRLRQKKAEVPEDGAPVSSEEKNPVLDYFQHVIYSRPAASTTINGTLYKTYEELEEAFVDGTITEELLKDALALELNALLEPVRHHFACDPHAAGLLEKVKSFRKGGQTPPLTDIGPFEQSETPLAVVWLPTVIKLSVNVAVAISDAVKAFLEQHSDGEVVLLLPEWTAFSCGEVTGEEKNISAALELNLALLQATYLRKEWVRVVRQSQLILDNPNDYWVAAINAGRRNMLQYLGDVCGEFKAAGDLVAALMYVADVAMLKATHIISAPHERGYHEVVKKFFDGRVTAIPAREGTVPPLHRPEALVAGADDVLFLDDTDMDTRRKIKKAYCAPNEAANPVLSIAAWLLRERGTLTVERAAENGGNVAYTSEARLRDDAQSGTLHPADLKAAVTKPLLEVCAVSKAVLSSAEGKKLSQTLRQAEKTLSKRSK
In words: Trypanosoma cruzi tyrosyl tRNA synthetase (TcYRS) _High Tyrosine SOP. Note: in the data most compounds retested in dose-response had high values. The class given is functional. The note with it: 30 µM.

Experiment [8] deals with T4, Tyrosyl-tRNA synthetase, putative (Trypanosoma cruzi (strain CL Brener)). In words: Trypanosoma cruzi tyrosyl tRNA synthetase (TcYRS) SOP. The class given is functional. The note with it: 30 µM.
In experiment [9] the target is Chromo domain-containing protein 1 (Saccharomyces cerevisiae (strain ATCC 204508 / S288c) (Baker's yeast)) (UniProt P32657). In words: ScCHD-1 Enzyme Inhibition Assay. Note: in the data most compounds retested in dose-response had high values. It counts as functional. The note with it: 30 µM.
Chromo domain-containing protein 1 (Saccharomyces cerevisiae (strain ATCC 204508 / S288c) (Baker's yeast)), sequence (P32657 whole entry, the tested form may be a part): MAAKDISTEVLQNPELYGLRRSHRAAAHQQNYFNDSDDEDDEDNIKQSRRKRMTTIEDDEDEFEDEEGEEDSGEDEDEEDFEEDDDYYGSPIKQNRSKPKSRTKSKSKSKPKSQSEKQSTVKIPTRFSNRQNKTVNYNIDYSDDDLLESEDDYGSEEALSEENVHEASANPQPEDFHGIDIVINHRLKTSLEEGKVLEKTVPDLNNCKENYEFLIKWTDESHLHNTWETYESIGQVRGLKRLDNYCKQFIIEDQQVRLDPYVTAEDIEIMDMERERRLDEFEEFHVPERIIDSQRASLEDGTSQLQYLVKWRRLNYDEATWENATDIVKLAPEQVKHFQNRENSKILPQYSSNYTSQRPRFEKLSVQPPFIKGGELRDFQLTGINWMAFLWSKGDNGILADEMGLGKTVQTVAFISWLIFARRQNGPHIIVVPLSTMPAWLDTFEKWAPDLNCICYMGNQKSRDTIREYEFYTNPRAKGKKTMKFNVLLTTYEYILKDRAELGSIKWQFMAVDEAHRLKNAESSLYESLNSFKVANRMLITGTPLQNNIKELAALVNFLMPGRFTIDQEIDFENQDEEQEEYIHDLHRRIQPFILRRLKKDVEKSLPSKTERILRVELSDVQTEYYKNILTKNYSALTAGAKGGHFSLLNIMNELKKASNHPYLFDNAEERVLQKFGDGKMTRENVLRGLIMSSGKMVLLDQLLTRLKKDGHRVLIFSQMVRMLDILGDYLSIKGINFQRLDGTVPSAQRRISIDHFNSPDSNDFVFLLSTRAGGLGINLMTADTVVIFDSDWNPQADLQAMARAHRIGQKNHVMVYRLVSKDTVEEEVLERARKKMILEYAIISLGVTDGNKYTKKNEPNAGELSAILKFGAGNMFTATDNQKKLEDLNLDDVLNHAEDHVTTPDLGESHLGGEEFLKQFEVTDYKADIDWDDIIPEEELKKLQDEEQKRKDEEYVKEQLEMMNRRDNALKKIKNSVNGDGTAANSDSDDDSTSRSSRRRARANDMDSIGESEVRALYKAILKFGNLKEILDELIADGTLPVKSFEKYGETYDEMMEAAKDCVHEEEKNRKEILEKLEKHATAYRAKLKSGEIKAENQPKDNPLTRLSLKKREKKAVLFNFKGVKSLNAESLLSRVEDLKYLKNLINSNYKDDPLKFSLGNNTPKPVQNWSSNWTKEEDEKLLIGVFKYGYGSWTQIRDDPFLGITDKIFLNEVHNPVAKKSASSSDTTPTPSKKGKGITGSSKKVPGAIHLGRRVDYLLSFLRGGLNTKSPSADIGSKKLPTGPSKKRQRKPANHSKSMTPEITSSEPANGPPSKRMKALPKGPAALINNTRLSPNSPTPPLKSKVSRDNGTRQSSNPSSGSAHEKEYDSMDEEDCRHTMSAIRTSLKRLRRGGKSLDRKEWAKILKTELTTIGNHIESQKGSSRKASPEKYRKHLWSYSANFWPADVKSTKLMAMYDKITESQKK

Sialic acid-binding Ig-like lectin 9 (Homo sapiens), sequence (Q9Y336 whole entry): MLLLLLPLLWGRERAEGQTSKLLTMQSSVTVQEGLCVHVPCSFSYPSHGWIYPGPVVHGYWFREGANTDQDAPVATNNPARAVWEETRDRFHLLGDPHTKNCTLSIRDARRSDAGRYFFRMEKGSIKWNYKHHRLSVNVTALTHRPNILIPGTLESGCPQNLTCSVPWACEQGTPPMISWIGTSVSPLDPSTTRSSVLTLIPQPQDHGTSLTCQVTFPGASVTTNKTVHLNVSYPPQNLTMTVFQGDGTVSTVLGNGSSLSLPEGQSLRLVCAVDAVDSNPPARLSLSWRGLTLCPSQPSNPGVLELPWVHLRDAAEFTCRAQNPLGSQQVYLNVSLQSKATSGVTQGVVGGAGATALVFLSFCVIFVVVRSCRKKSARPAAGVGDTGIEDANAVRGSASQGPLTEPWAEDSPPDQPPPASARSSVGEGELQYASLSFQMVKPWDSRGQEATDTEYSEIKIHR

With `Cc1nn(C(C)C)c(C)c1NC(=O)c1ccncc1`, the Percent Effect was -2.46% in experiment [1]; 16.4% in experiment [2]; -7.09% in [3]; 5.06% in [4]; 5.56% in the experiment on Trypanosoma cruzi; 0.399% in [5]. Besides, the Percent Effect in experiment [6] is 16.5%; in the experiment filed under Homo sapiens, -7.45%; in experiment [7], 10.4%; in [8] it was 11.1%; in experiment [9], -7.44%.

On to `CCc1nnc(CN(C)c2nc(C3CCCC3)nc3c2cnn3C)o1`, for which the Percent Effect in experiment [1] was -4.33%; in experiment [2] it was 4.17%; in [3] it was 7.51%; in experiment [4], 2.48%; in the experiment with Trypanosoma cruzi, 3.79%; in experiment [5], 2.65%. The Percent Effect in experiment [6] is 10.5%; in the experiment filed under Homo sapiens, 7.5%; in experiment [7], 1.05%; in experiment [8], 7.69%; in experiment [9], -2.84%.

Turning to `Cc1cnn(CCNCc2nc(COc3ccc(F)cc3)no2)c1`, the Percent Effect in [1] was -2.17%; in [2], 2.63%; in [3], 1.92%; in [4], 0.726%; in the experiment on Trypanosoma cruzi, 0.94%; in experiment [5], 1.92%. The Percent Effect was 12.7% in [6]; 11.9% in the experiment listed under Homo sapiens; 4.41% in [7]; -29.3% in [8]; -8.97% in experiment [9].

With `CCn1cnnc1CNC(=O)N1CCN(Cc2ccccc2)CC1`, the Percent Effect in [1] was -4.19%; in experiment [2] it was 26%; in experiment [3] it was -4.86%; in [4], -6.22%; in the experiment with Trypanosoma cruzi, 6.95%; in experiment [5], -2.32%. For the same compound, the Percent Effect is 12.1% in [6]; 0.217% in the experiment listed under Homo sapiens; 8.57% in experiment [7]; 30.6% in experiment [8]; -22.4% in experiment [9].

In the case of `O=C(CCNC(=O)C1CCCC1)NCc1cccnc1-n1cncn1`, the Percent Effect was -4.32% in experiment [1]; 15.8% in experiment [2]; -2.4% in [3]; 3.19% in experiment [4]; -1.21% in the experiment on Trypanosoma cruzi; -2.88% in experiment [5]. Further, the Percent Effect was 9.56% in experiment [6]; -0.451% in the experiment filed under Homo sapiens; 14.3% in experiment [7]; 25.9% in [8]; -0.359% in [9].

Regarding `Cc1cccc(CNC(CN2CCN(C)CC2)c2ccccc2)c1` (stereo unspecified), the Percent Effect in [1] was -2.61%; in experiment [2], 8.11%; in experiment [3] it was -13.3%; in experiment [4], 17.7%; with Trypanosoma cruzi it was 3.23%; in experiment [5], 29.5%. For the same compound, the Percent Effect in experiment [6] was 7.3%; in the experiment listed under Homo sapiens it was 25.7%; in experiment [7], 5.38%; in [8] it was 11.1%; in experiment [9], -5.02%.

As for `Cn1nc2c(cc1=O)CN(CC(=O)Nc1ccc(Cl)cn1)CC2`, the Percent Effect is -3.42% in experiment [1]; 18.1% in [2]; -417% in experiment [3]; 5.46% in experiment [4]; -0.291% in the experiment with Trypanosoma cruzi; -1.32% in experiment [5]. For the same compound, the Percent Effect is 12.3% in [6]; -2.31% in the experiment filed under Homo sapiens; -2.1% in [7]; -5.13% in experiment [8]; -1.83% in [9].

In the case of `Cc1n[nH]cc1CNc1ccc2c(c1)N(C(=O)OC(C)(C)C)CCC2`, the Percent Effect in experiment [1] was -6.86%; in [2] it was 7.79%; in [3] it was -1.81%; in [4] it was 5.14%; in the experiment with Trypanosoma cruzi, 1.08%; in experiment [5] it was -8.28%. In addition, the Percent Effect in experiment [6] was 7.65%; in the experiment listed under Homo sapiens, 4.68%; in [7], 4.3%; in [8], 8.64%; in experiment [9], 0.972%.

As for `O=C(c1ccncc1F)N1CCc2ncnc(-c3ccncc3)c2CC1`, the Percent Effect in experiment [1] is -6.29%; in experiment [2] it was 5.41%; in [3] it was -2.05%; in [4], -1.21%; in the experiment on Trypanosoma cruzi, -5.38%; in experiment [5], -0.955%. In addition, the Percent Effect in experiment [6] worked out at 10.7%; in the experiment filed under Homo sapiens it was 14%; in experiment [7] it was 1.08%; in experiment [8], 7.69%; in experiment [9], 0.761%.

For the compound `O=C(Nc1nccs1)N1CCCC(N2CCNC2=O)C1` (stereo unspecified), the Percent Effect was -3.07% in experiment [1]; 11% in experiment [2]; 7.04% in [3]; 15.8% in experiment [4]; 0.196% with Trypanosoma cruzi; 17.3% in experiment [5]. The Percent Effect in experiment [6] was 21.1%; in the experiment listed under Homo sapiens it was 2.14%; in experiment [7], 4.3%; in experiment [8] it was 22.5%; in experiment [9], -6.39%.

Regarding `CCc1cnc(CN(C)C2CCN(CCc3ccccn3)C2)o1` (stereo unspecified), the Percent Effect in experiment [1] is 3.36%; in experiment [2], 9.72%; in experiment [3], -16%; in experiment [4], 1.45%; in the experiment on Trypanosoma cruzi, -3.21%; in experiment [5], 3.97%. The Percent Effect was 25.6% in [6]; 0.763% in the experiment listed under Homo sapiens; 10.5% in experiment [7]; 5.13% in experiment [8]; 107% in experiment [9].
